Hit rate of the full screen: of about 69,000 compounds, about 8,600 (12%) showed an effect of 50% or more. For the sample, strong results were picked, then their nearest neighbours and some compounds at random.
Test system: Plasmodium berghei
Assay: Screen against P. berghei liver stage (PbLuc), transformed with Luciferase, at 10uM
Format: functional, HepG2
Details: tested at 10 uM

Row | Compound | INHIBITION [%]
1 | CCCNCc1cn(Cc2ccccc2)nc1-c1cccnc1 | 16.5
2 | CCn1ccc(-c2cc(NCCCOc3cccc(C)c3)nc(C)n2)n1 | 75.9
3 | CC(C)OCCC(=O)NCCc1csc(N2CCCC2)n1 | 48.3
4 | CC(C)(C)n1ncc2c1CCCC2NCc1cccc2c1OCO2 (stereo not given) | 20.2
5 | CCc1nc(C(=O)N(C)CC(=O)N(C)C)nn1-c1ccccc1Cl | 27.9
6 | Cn1cc(CN2CCC3(CCCN3S(C)(=O)=O)CC2)cn1 | 53.5
7 | Cc1nn(C)c2nc(N3CCCCC3c3ccc(F)cc3)sc12 (stereo not given) | -11.6
8 | CC(C)c1cc(C(=O)N2CCc3ccccc3C2C(=O)O)nn1C (stereo not given) | -28
9 | COc1ccccc1OCCc1nnc(NC(=O)C2CC23CCC3)s1 (stereo not given) | 31.97
10 | CC(C)CN1CCN(S(=O)(=O)c2cn(C)cn2)Cc2cccnc21 | 48.7
11 | O=C(Cc1ccc(-n2cnnn2)cc1)Nc1cnn(CC(F)F)c1 | 42.6
12 | CC(=O)Nc1ccc(CCC2(NC(=O)C3CCCO3)CCCCC2)cn1 (stereo not given) | -1.16
13 | O=S(=O)(C1CC1)N1Cc2[nH]nc(COCC3CC3)c2C1 | 36.4
14 | Cc1n[nH]c(C2CN(CC(=O)NCc3sccc3C)CCO2)n1 (stereo not given) | -7.36
15 | Cc1nc(C)n(CC2CCCN(c3ncnc4ccccc34)C2)n1 (stereo not given) | 88.2
16 | CNc1nc(C)cc(NC2CCCN(C3Cc4ccccc4C3)C2)n1 (stereo not given) | 83.9
17 | CC[C@@H]1N(Cc2ccc(F)cc2)CCC[C@]12CCC(=O)N2CCOC | -69.5
18 | COCC(O)CN1CCC(NC(=O)c2ccccc2Cl)CC1 (stereo not given) | 19.6
19 | O=C(c1ccncc1)N1CC2(CCNCC2)c2cc(Cl)ccc21 | 5.04
20 | N#Cc1ccsc1N1CCC(Sc2ncc[nH]2)C1=O (stereo not given) | 27.6
21 | CCCc1cc(=O)n(CC(=O)NC(C)C)c(-n2nc(C)cc2C)n1 | 29.3
22 | O=C(Cc1ccon1)N1CCN(c2ccncc2Cl)CC1 | 20.9
23 | Cc1ccc2c(n1)N(CC1CC1)CCN(C(=O)c1ccncc1F)C2 | -37.4
24 | CC(C)Cn1ncc(C(=O)NS(=O)(=O)C2CCCC2)c1C1CC1 | 58.8
25 | CN(Cc1ccccc1)CC(O)Cn1cnc2ccc(Br)cc2c1=O (stereo not given) | 14.92
26 | COc1ccnc(N2CCN(Cc3ncc(C(C)(C)C)o3)CC2)n1 | 9.76
27 | CCc1c(C)nc(-n2nc(C3CC3)cc2NC(C)=O)[nH]c1=O | 93.7
28 | CC(C)c1nc(C2CCCN(C(=O)CN(C)S(C)(=O)=O)C2)no1 (stereo not given) | -1.35
29 | c1coc(-c2noc(CN3CCCCC3Cn3cncn3)n2)c1 (stereo not given) | 17.4
30 | COCCN1CCC(c2nc3c([nH]2)CCCNC3=O)CC1 | 44
